Measurements published in PubChem BioAssay (NCATS).
Values joined by “and” are separate entries in the source; they are usually repeats but may differ in a detail not shown here. Equal values may be shown once. Inconclusive results are not listed. Active and inactive are the calls of the source. The call rests on the fitted dose curve; in most records, active means well fitted curve in the direction sought with a large enough effect; inconclusive means small, poorly fitted or top-dose-only effect, or another doubt; inactive means no such curve, though single readings can be large or run the other way. Where a SMILES comes first, the peptide text is derived from it. Bridges are numbered along the chain shown (N, C = ends). [ ]: non-standard residue; d: D form. The star is where a group is joined. X2 = CC[C@H](C)CCCCC(=O)*; Dab = NCC[C@H](N)C(=O)O

Assay: qHTS Assay for Identifying Gametocytocidal Compounds (AID 743244);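 on max response: actives lower the fluorescent signal which means gametocytes are killed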
Details: P. falciparum 3D7 stage III-V gametocytes, alamarBlue, 72 h; max response: active compounds read low
Procedure, shortened: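 Viability read-out was resazurin reduction (alamarBlue, 24 h) measured at Ex 525/Em 598 nm. Beforehand, late-stage (III-V) 3D7 P. falciparum gametocytes at 20,000 cells/well were incubated with compound 72 h at 37C under 5% CO2.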
On the % scale 0 is the no-effect control and ±100 the full control effect; potency means the concentration at half of the fitted maximal effect.

SMILES | max response | Potency
O=C(O[C@H]1CN2CCC1CC2)N1CCc2ccccc2[C@@H]1c1ccccc1 | 5.85% (inactive) | 
CCOC(=O)Cc1ccc(-c2ccccc2)cc1 | -12.4% (inactive) | 
COc1ccc([C@@H]2CC(=O)c3c(O)cc(O[C@@H]4O[C@H](CO[C@@H]5O[C@@H](C)[C@H](O)[C@@H](O)[C@H]5O)[C@@H](O)[C@H](O)[C@H]4O)cc3O2)cc1O | 22.8% (inactive) | 
CO/N=C(\C(=O)N[C@@H]1C(=O)N2C(C(=O)[O-])=C(C[n+]3ccc(N)n3CCO)CS[C@H]12)c1csc(N)n1 | -6.21% (inactive) | 
CC(=O)N[C@@H]1C(O[C@H]2O[C@H](C(=O)O)C(O)[C@H](O)[C@H]2O)[C@H](O)[C@@H](CO)O[C@H]1O[C@@H]1C(C(=O)O)O[C@@H](O[C@H]2[C@H](O)[C@@H](CO)OC(O)[C@@H]2NC(C)=O)[C@H](O)[C@H]1O (stereo partly drawn) | -1.86% (inactive) | 
C=C1CC[C@H](O)C/C1=C\C=C1/CCC[C@]2(C)[C@@H]([C@H](C)CCCC(C)C)CC[C@@H]12 | 7.84% (inactive) | 
COc1ccc2nc(NC(=O)Nc3ccccc3)sc2c1 | -0.997% (inactive) | 
Cn1nnnc1SCC1=C(C(=O)O)N2C(=O)[C@@H](NC(=O)[C@H](O)c3ccccc3)[C@H]2SC1 | -1.19% (inactive) | 
OC1OC[C@@H](O)[C@H](O)[C@@H]1O (stereo partly drawn) | 7.58% (inactive) | 
CO/N=C(\C(=O)N[C@@H]1C(=O)N2C(C(=O)O)=C(CSc3nc(C)c(CC(=O)O)s3)CS[C@H]12)c1csc(N)n1 | 4.68% (inactive) | 
CC(C)CN(C[C@@H](OP(=O)(O)O)[C@H](Cc1ccccc1)NC(=O)O[C@H]1CCOC1)S(=O)(=O)c1ccc(N)cc1 | -7.76% (inactive) | 
CC(=NCc1ccccc1)c1ccccc1O | -2.19% (inactive) | 
CC(=O)N=c1sc(S(N)(=O)=O)nn1C | 3.69% (inactive) | 
CCCCCCCCCCCCCCCCCC(=O)OCC(C)O (stereo not drawn) | 2.45% (inactive) | 
CC1=CC(=C(c2ccc(N)cc2)c2ccc(N)cc2)C=CC1=N |  | 7.94 µM (active)
CC/C=C\C/C=C\C/C=C\C/C=C\C/C=C\CCCC(=O)O | -4.05% (inactive) | 
C[Se]CC[C@H](N)C(=O)O | 8.55% (inactive) | 
CCCCCCCCCCCC(=O)N(CCO)CCO | 11.9% (inactive) | 
NC(=O)Oc1ccc(Cc2ccccc2)cc1 | -7.34% (inactive) | 

SMILES | max response | Potency
Cc1cccc(Nc2ncccc2C(=O)O)c1C | 39.6% (inactive) | 
O=C1CCC(c2ccccc2)(C2CCN(Cc3ccccc3)CC2)C(=O)N1 (stereo not drawn) | 0.775% (inactive) | 
CC(C)(Oc1ccc(C2CCCc3ccccc32)cc1)C(=O)O (stereo not drawn) | -6.04% (inactive) | 
CN1CCc2c(c3ccccc3n2Cc2ccccc2)C1 | 9.99% (inactive) | 
CC(C)(O/N=C(\C(=O)N[C@@H]1C(=O)N2C(C(=O)[O-])=C(C[n+]3ccccc3)CS[C@H]12)c1csc(N)n1)C(=O)O | 20.4% (inactive) | 
CC[C@H](C)CCCCC(=O)N[C@@H](CCN)C(=O)N[C@H](C(=O)N[C@@H](CCN)C(=O)N[C@H]1CCNC(=O)[C@@H]([C@H](C)O)NC(=O)[C@H](CCN)NC(=O)[C@H](CCN)NC(=O)[C@H](CC(C)C)NC(=O)[C@@H](CC(C)C)NC(=O)[C@H](CCN)NC1=O)[C@@H](C)O (X2-[Dab]T[Dab][Dab][Dab][dL]L[Dab][Dab][dT]; lactam 4-C) | -2.93% (inactive) | 
CC(C)=CCC/C(C)=C/CC/C(C)=C/CC/C=C(\C)CC/C=C(\C)CCC=C(C)C | -7.41% (inactive) and 5.06% (inactive) | 
C[C@H](O)CN(C)C | -4.88% (inactive) | 
CC1(C)S[C@@H]2[C@H](N3C(=O)C(c4ccccc4)NC3(C)C)C(=O)N2[C@H]1C(=O)O (stereo partly drawn) | 5.31% (inactive) | 
CCN(CC)C(=O)c1cccnc1 | -8.37% (inactive) | 
NC(=S)NS(=O)(=O)c1ccc(N)cc1 | 5.02% (inactive) | 
S=C=Nc1ccc(N=C=S)cc1 | -17.1% (inactive) | 
CN=C1C=CC(=C(c2ccc(N(C)C)cc2)c2ccc(N(C)C)cc2)C=C1 |  | 3.55 µM (active)
CCCCCCCCCCCC(=O)OCC(O)CO (stereo not drawn) | 3.54% (inactive) | 
C[C@]12CC[C@@H]3c4ccc(O)cc4CC[C@H]3[C@@H]1CC[C@@H]2OP(=O)(O)O | -0.293% (inactive) | 
[O]=[Bi][O]C(=O)[O][Bi]=[O] | -0.353% (inactive) | 
C=N[C@@H](C(=O)N[C@@H]1C(=O)N2[C@@H]1SC(C)(C)[C@@H]2C(=O)O)c1ccccc1 | -0.476% (inactive) | 
CC1(C)[C@@H]2CC[C@@]1(C)[C@H](OC(=O)CSC#N)C2 | -3.31% (inactive) | 
C(=C\c1ccncc1)/c1ccccc1 | 1.05% (inactive) and -0.436% (inactive) | 
